Outcome and AC50 data for 40 compounds are collected here from PubChem BioAssay (EPA / NIEHS).

Activity calls are given as the source filed them. Rule for the calls: active = hit-call score of the fitted dose curve at least 0.9, where 1 is the maximum; inactive = score below 0.9.

The nature of one assay: ATG_AP_1_CIS: Attagene CIS-FACTORIAL HepG2 Assay for human Activator Protein 1 (AP-1) (AID 2282931). Conditions: HepG2 Attagene cis-factorial AP-1 reporter mRNA; actives raise or lower the signal. A digest of the protocol: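 Endogenous transcription-factor activity in human HepG2 liver cells is read through a cis-promoter reporter transcript, sampled 24 h after dosing. Detection uses RT-PCR with capillary electrophoresis; values come from bidirectional fitting relative to DMSO.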
Consider `Nc1c(Oc2ccccc2)cc(O)c2c1C(=O)c1ccccc1C2=O`, for which the compound was classed as inactive.

On to `C=CCN=C=S`, for which the result was inactive.

In the case of `C[C@]12CC[C@@H](O)C[C@@H]1CC[C@@H]1[C@@H]2CC[C@]2(C)C(=O)CC[C@@H]12`, the outcome was inactive.

With `C#CCOC(=O)/C=C(C)/C=C/CC(C)CCCC(C)C` (stereo not given), the AC50 (commonly the concentration at which the activity in the assay is half-maximal) is 55.3 µM (active).

Regarding `C=C(C)[C@@H]1CC=C(C=O)CC1`, the AC50 is 100 µM (active).

As to `CN(C)[C@@H]1C(=O)C(C(N)=O)=C(O)[C@@]2(O)C(=O)C3=C(O)c4c(O)ccc(Cl)c4[C@@](C)(O)[C@H]3C[C@@H]12`, the AC50 was 26.3 µM (active).

For `Cc1cc(C)cc(C)c1`, the call was inactive.

As for `O=c1[nH]c2ccccc2n1C1CCN(CCCC(c2ccc(F)cc2)c2ccc(F)cc2)CC1`, the compound was classed as inactive.

Turning to `C=CCCl`, the compound was called inactive.

On to `C1CN2CCN1CC2`, for which the call was inactive.

Consider `COCC(=O)N(c1c(C)cccc1C)[C@H](C)C(=O)OC`, for which the call was inactive.

Take `CCCSP(=S)(OCC)Oc1ccc(SC)cc1` (stereo not given): the outcome was inactive.

Turning to `CCOc1ccc(N)cc1`, the call was inactive.

Turning to `COc1ccc([N+](=O)[O-])cc1O`, the call was inactive.

For the compound `OC(Cc1ccccc1Cl)(Cn1[nH]cnc1=S)C1(Cl)CC1` (stereo not given), the AC50 is 53 µM (active).

Take `CC(C)(C)c1ccccc1O`: the AC50 was 75.5 µM (active).

`CC(C)[N+](=O)[O-]`: the compound was classed as inactive.

With `CCCCCCCCCCCCc1cccc(S(=O)(=O)O)c1`, the compound was classed as inactive.

For the compound `O=C(CCl)Nc1ccccc1`, the outcome was inactive.

For the compound `CC(C=O)Cc1ccc2c(c1)OCO2` (stereo not given), the call was inactive.

Turning to `BrCCCCBr`, the compound was classed as inactive.

Consider `CC(C)O.CC(C)O.OCCN(CCO)CCO.OCCN(CCO)CCO.[Ti]`, for which the call was inactive.

Take `CCCCOC(C)=O`: the outcome was inactive.

In the case of `Cc1ccc(OP(=O)(Oc2ccc(C)cc2C)Oc2ccc(C)cc2C)c(C)c1`, the result was inactive.

Turning to `CC(C)(C)c1ccc(CCOc2ncnc3ccccc23)cc1`, the compound was classed as inactive.

`CCOc1cc(C=O)ccc1O`: the outcome was inactive.

As to `Clc1cc(C(Cl)(Cl)Cl)cnc1Cl`, the AC50 was 12.6 µM (active).

Consider `CCCCS(=O)(=O)Cl`, for which the compound was called inactive.

As to `N#Cc1ccccc1N`, the compound was classed as inactive.

Regarding `OCCN(CCO)CCO`, the call was inactive.

For `BrCC(Br)c1ccccc1` (stereo not given), the result was inactive.

`C=CC(Cl)CCl` (stereo not given): the call was inactive.

With `O=[N+]([O-])c1ccc(Cl)c([N+](=O)[O-])c1`, the call was inactive.

Consider `CCC(C)(C#N)N=NC(C)(C#N)CC` (stereo not given), for which the compound was classed as inactive.

With `CC(C)(C1CCC(O)CC1)C1CCC(O)CC1` (stereo not given), the compound was called inactive.

Regarding `C=CC(=O)NC(C)(C)CC(C)=O`, the call was inactive.

On to `Cc1cc(SCc2sc(-c3ccc(C(F)(F)F)c(F)c3)nc2C)ccc1OCC(=O)O`, for which the outcome was inactive.

With `c1ccc2sc(SNC3CCCCC3)nc2c1`, the AC50 was 52.1 µM (active).

Take `CCOC(=O)C(SP(=S)(OC)OC)c1ccccc1` (stereo not given): the compound was classed as inactive.

With `c1csc(-c2ccc(-c3cccs3)s2)c1`, the AC50 is 8.14 µM (active).

The nature of the next assay: ATG_AP_2_CIS: Attagene CIS-FACTORIAL HepG2 Assay for human Activator Protein 2 (AP-2) (AID 2282932). Conditions: HepG2 AP-2 cis-reporter, Attagene transcription factor profiling; actives raise or lower the signal. In a few lines:
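Read-out: fluorescent reporter mRNA via RT-PCR and capillary electrophoresis, 24 h post-dose in transiently transfected HepG2. Endogenous factors drive cis-promoter reporters; gain or loss of signal fitted bidirectionally against DMSO.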
Take `Nc1c(Oc2ccccc2)cc(O)c2c1C(=O)c1ccccc1C2=O`: the compound was classed as inactive.

Take `C=CCN=C=S`: the call was inactive.

In the case of `C[C@]12CC[C@@H](O)C[C@@H]1CC[C@@H]1[C@@H]2CC[C@]2(C)C(=O)CC[C@@H]12`, the compound was classed as inactive.

As to `C#CCOC(=O)/C=C(C)/C=C/CC(C)CCCC(C)C` (stereo not given), the call was inactive.

In the case of `C=C(C)[C@@H]1CC=C(C=O)CC1`, the outcome was inactive.

For the compound `CN(C)[C@@H]1C(=O)C(C(N)=O)=C(O)[C@@]2(O)C(=O)C3=C(O)c4c(O)ccc(Cl)c4[C@@](C)(O)[C@H]3C[C@@H]12`, the compound was classed as inactive.

Turning to `Cc1cc(C)cc(C)c1`, the compound was called inactive.

`O=c1[nH]c2ccccc2n1C1CCN(CCCC(c2ccc(F)cc2)c2ccc(F)cc2)CC1`: the compound was classed as inactive.

As for `C=CCCl`, the compound was called inactive.

On to `C1CN2CCN1CC2`, for which the result was inactive.

Regarding `COCC(=O)N(c1c(C)cccc1C)[C@H](C)C(=O)OC`, the compound was classed as inactive.

In the case of `CCCSP(=S)(OCC)Oc1ccc(SC)cc1` (stereo not given), the compound was classed as inactive.

Consider `CCOc1ccc(N)cc1`, for which the call was inactive.

Consider `COc1ccc([N+](=O)[O-])cc1O`, for which the outcome was inactive.

`OC(Cc1ccccc1Cl)(Cn1[nH]cnc1=S)C1(Cl)CC1` (stereo not given): the call was inactive.

Take `CC(C)(C)c1ccccc1O`: the call was inactive.

In the case of `CC(C)[N+](=O)[O-]`, the compound was classed as inactive.

Consider `CCCCCCCCCCCCc1cccc(S(=O)(=O)O)c1`, for which the compound was classed as inactive.

As for `O=C(CCl)Nc1ccccc1`, the AC50 was 44 µM (active).

In the case of `CC(C=O)Cc1ccc2c(c1)OCO2` (stereo not given), the call was inactive.

For `BrCCCCBr`, the compound was called inactive.

With `CC(C)O.CC(C)O.OCCN(CCO)CCO.OCCN(CCO)CCO.[Ti]`, the compound was classed as inactive.

For the compound `CCCCOC(C)=O`, the call was inactive.

In the case of `Cc1ccc(OP(=O)(Oc2ccc(C)cc2C)Oc2ccc(C)cc2C)c(C)c1`, the compound was called inactive.

For `CC(C)(C)c1ccc(CCOc2ncnc3ccccc23)cc1`, the outcome was inactive.

`CCOc1cc(C=O)ccc1O`: the call was inactive.

As for `Clc1cc(C(Cl)(Cl)Cl)cnc1Cl`, the compound was called inactive.

In the case of `CCCCS(=O)(=O)Cl`, the outcome was inactive.

Consider `N#Cc1ccccc1N`, for which the result was inactive.

With `OCCN(CCO)CCO`, the outcome was inactive.

For `BrCC(Br)c1ccccc1` (stereo not given), the outcome was inactive.

For the compound `C=CC(Cl)CCl` (stereo not given), the result was inactive.

On to `O=[N+]([O-])c1ccc(Cl)c([N+](=O)[O-])c1`, for which the AC50 was 6.06 µM (active).

Turning to `CCC(C)(C#N)N=NC(C)(C#N)CC` (stereo not given), the result was inactive.

`CC(C)(C1CCC(O)CC1)C1CCC(O)CC1` (stereo not given): the compound was classed as inactive.

For the compound `C=CC(=O)NC(C)(C)CC(C)=O`, the outcome was inactive.

For the compound `Cc1cc(SCc2sc(-c3ccc(C(F)(F)F)c(F)c3)nc2C)ccc1OCC(=O)O`, the AC50 was 51.2 µM (active).

For `c1ccc2sc(SNC3CCCCC3)nc2c1`, the AC50 is 149 µM (active).

Take `CCOC(=O)C(SP(=S)(OC)OC)c1ccccc1` (stereo not given): the call was inactive.

With `c1csc(-c2ccc(-c3cccs3)s2)c1`, the compound was classed as inactive.
